Results published in the emibetuzumab library of Makowski et al. (2022).
Some of the results follow. No count for the full screen is at hand.

B1: VH:VL chains; a variant is named by its letters at X, in order (parent)
chain 1: QVQLVQSGAEVKKPGASVKVSCKASGYTFTDYXMHWVRQAPGQGLEWMGXVNPNXXXTTYNQKFEGRVTMTTDTSTSTAYMELRSLRSDDTAVYYCARXNXLDXWGQGTTVTVSS
chain 2: DIQMTQSPSSLSASVGDRVTITCSVSSSVSSIYLHWYQQKPGKAPKLLIYSTSNLASGVPSRFSGSGSGTDFTLTISSLQPEDFATYYCQVYSGYPLTFGGGTKVEIK

Variants of: B1
Assay: yeast display scFab, FACS + sequencing
Conditions: with MET
In short: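 Two magnetic rounds on Protein A beads coated with HGFR-Fc, followed by FACS, were used to enrich a yeast surface scFab library mutated in the heavy-chain CDRs. FACS gated the top 50% antigen-positive cells after 3 h labelling at room temperature with 1 nM HGFR-Fc and anti-Myc in PBSB plus 1% milk. Binding to the antigen was scored positive when a sequence occurred in both antigen-positive samples from deep sequencing and negative when it occurred only in the input.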
With DAEESDGA the antigen binding call was “no binding”.
DGTKSYGV was tested, and the antigen binding call was “no binding”.
For VTGGDDWV, the antigen binding call was “no binding”.
With DKTGDAAV the antigen binding call was “no binding”.
For YTTGGAAV, the antigen binding call was “no binding”.
FKTKSDAV was tested, and the antigen binding call was “no binding”.
In the case of FAEGAAAV, the antigen binding call is reported as “no binding”.
In the case of FKTESAAV, the antigen binding call is reported as “binds”.
FKTGGAAV was tested, and the antigen binding call was “binds”.
In the case of AKTKSDVA, the antigen binding call is reported as “no binding”.
In the case of DATGGDVY, the antigen binding call is reported as “no binding”.
VAEKGDWY was tested, and the antigen binding call was “no binding”.
For FGKEDSVD, the antigen binding call was “no binding”.
FRTGDSWD was tested, and the antigen binding call was “binds”.
In the case of FATTDSVD, the antigen binding call is reported as “no binding”.
With FRTGDSVD the antigen binding call was “binds”.
For YARADDVA, the antigen binding call was “no binding”.
In the case of YRAGDSSS, the antigen binding call is reported as “binds”.
FGAKGSSS was tested, and the antigen binding call was “no binding”.
With VKAGDAWS the antigen binding call was “no binding”.
For VEAGDSSS, the antigen binding call was “no binding”.
With VKAGDSSS the antigen binding call was “binds”.
For YRAKGSSS, the antigen binding call was “binds”.
For YRRKGSSS, the antigen binding call was “binds”.
For SEGTSAVF, the antigen binding call was “no binding”.
For DTKAASSS, the antigen binding call was “no binding”.
For DKERGDLV, the antigen binding call was “no binding”.
In the case of DTRTAYGF, the antigen binding call is reported as “no binding”.
For YRAEGSSS, the antigen binding call was “binds”.
For YRAKSSSS, the antigen binding call was “binds”.
VKGRADVF was tested, and the antigen binding call was “no binding”.
With DRGGDDVY the antigen binding call was “no binding”.
For DRGGDDWY, the antigen binding call was “no binding”.
For DREEGSSY, the antigen binding call was “no binding”.
In the case of YRGGDDLY, the antigen binding call is reported as “no binding”.
For YAGGDFAY, the antigen binding call was “no binding”.
For YRGGDSSY, the antigen binding call was “binds”.
For ARGKASSY, the antigen binding call was “no binding”.
With YRAGGSSY the antigen binding call was “binds”.
YRGGDSAY was tested, and the antigen binding call was “binds”.
DRREGYGA was tested, and the antigen binding call was “no binding”.
With DTTRDDSD the antigen binding call was “no binding”.
In the case of VTTKSDWV, the antigen binding call is reported as “no binding”.
AGKGGFAY was tested, and the antigen binding call was “no binding”.
In the case of VEARNDWA chain 1 M81I, the antigen binding call is reported as “no binding”.
FRRGGAWD was tested, and the antigen binding call was “binds”.
With YRRRGAWD the antigen binding call was “binds”.
For YRRGGAWD, the antigen binding call was “binds”.
In the case of AETKGDWD, the antigen binding call is reported as “binds”.
For YETKGDWD, the antigen binding call was “no binding”.
In the case of VETKGDWD, the antigen binding call is reported as “no binding”.
With DTEGGSAS the antigen binding call was “no binding”.
In the case of DEGGTAVV, the antigen binding call is reported as “no binding”.
With DGARNAAA the antigen binding call was “no binding”.
In the case of DEGGTAGV, the antigen binding call is reported as “no binding”.
With DEGGTDLD the antigen binding call was “no binding”.
With DATEDDSA the antigen binding call was “no binding”.
With YRRRGDWD the antigen binding call was “binds”.
FRRRGDWY was tested, and the antigen binding call was “no binding”.
YRRRGDWY was tested, and the antigen binding call was “binds”.
YTRGADWY was tested, and the antigen binding call was “no binding”.
For YTKRGDWD, the antigen binding call was “no binding”.
For YRGKGAWS, the antigen binding call was “binds”.
In the case of YRGKGSWS, the antigen binding call is reported as “binds”.
DEEASSWA was tested, and the antigen binding call was “no binding”.
In the case of DTGTGDVA, the antigen binding call is reported as “no binding”.
In the case of VRRGDFWA, the antigen binding call is reported as “no binding”.
With VRAGDSVA the antigen binding call was “binds”.
In the case of VRAGDDGA, the antigen binding call is reported as “no binding”.
For VRARGVVA, the antigen binding call was “no binding”.
With VRRGDSVA the antigen binding call was “binds”.
For VEAGDAVA, the antigen binding call was “no binding”.
VRATGSVY was tested, and the antigen binding call was “no binding”.
VTAGDDVA was tested, and the antigen binding call was “no binding”.
In the case of VEAGDDGA, the antigen binding call is reported as “no binding”.
In the case of VRAGGSVA, the antigen binding call is reported as “binds”.
In the case of VRAGDAGA, the antigen binding call is reported as “binds”.
In the case of VKRGDDVA, the antigen binding call is reported as “no binding”.
With VGGRADGF the antigen binding call was “no binding”.
For SKTKSDGA, the antigen binding call was “no binding”.
For DAGGAAGD, the antigen binding call was “no binding”.
With ATTKSAVA the antigen binding call was “no binding”.
VKAGDDVA was tested, and the antigen binding call was “no binding”.
In the case of VRAEGSVA, the antigen binding call is reported as “binds”.
In the case of VRRASSVA, the antigen binding call is reported as “binds”.
With FRAEGSVA the antigen binding call was “binds”.
YKAGDSVA was tested, and the antigen binding call was “binds”.
In the case of VTRGADAV, the antigen binding call is reported as “no binding”.
SGAGDYSD was tested, and the antigen binding call was “no binding”.
In the case of VRGTGFGA, the antigen binding call is reported as “no binding”.
With VRAGGFGA the antigen binding call was “binds”.
In the case of VEAGDSSA, the antigen binding call is reported as “no binding”.
With VTGGDSSA the antigen binding call was “no binding”.
For VAEKGFGA, the antigen binding call was “no binding”.
For VRAGDSSA, the antigen binding call was “binds”.
VKTGGDVF was tested, and the antigen binding call was “no binding”.
For VAGAGAGA, the antigen binding call was “no binding”.
YRGAGYAA was tested, and the antigen binding call was “no binding”.
YRGAGAGA was tested, and the antigen binding call was “binds”.
YRGASAAA was tested, and the antigen binding call was “binds”.
For YRGAGAAA, the antigen binding call was “binds”.
With AGGGNDVV the antigen binding call was “no binding”.
FEERNSLD was tested, and the antigen binding call was “no binding”.
In the case of FKKGSSLD, the antigen binding call is reported as “binds”.
For FKARDSGD, the antigen binding call was “no binding”.
For FKEGNSLD, the antigen binding call was “no binding”.
With FKKGSSGV the antigen binding call was “binds”.
In the case of FKRRSFGS, the antigen binding call is reported as “no binding”.
With FKRRSSGD the antigen binding call was “binds”.
For FKRGSSLD, the antigen binding call was “binds”.
SEGADAGD was tested, and the antigen binding call was “no binding”.
For SEGGDAWV, the antigen binding call was “no binding”.
For FKKGSSGD, the antigen binding call was “binds”.
With FKKGSVGD the antigen binding call was “no binding”.
In the case of FKKGSSWD, the antigen binding call is reported as “binds”.
For FKKEGYGD, the antigen binding call was “no binding”.
For VGGGNDLA chain 1 R87K, the antigen binding call was “no binding”.
FRAGGAWS was tested, and the antigen binding call was “binds”.
In the case of FRAGSAWS, the antigen binding call is reported as “binds”.
In the case of DAAKNDAV, the antigen binding call is reported as “no binding”.
With DGGKNDGV the antigen binding call was “no binding”.
VEGGADVF was tested, and the antigen binding call was “no binding”.
In the case of DTGGGDLA, the antigen binding call is reported as “no binding”.
VRRGSSVS was tested, and the antigen binding call was “binds”.
With YKRGSSVS the antigen binding call was “binds”.
With YRRGGSVS the antigen binding call was “binds”.
With YRRGSSVS the antigen binding call was “binds”.
VEEEGSVS was tested, and the antigen binding call was “no binding”.
With YARAGSVS the antigen binding call was “no binding”.
In the case of DTGTGDGV, the antigen binding call is reported as “no binding”.
In the case of YRRGGAVS, the antigen binding call is reported as “binds”.
With DTKAAAVV the antigen binding call was “no binding”.
With DRAGDYLY the antigen binding call was “no binding”.
For VRAGDYLV, the antigen binding call was “no binding”.
DRAGDYLV was tested, and the antigen binding call was “binds”.
In the case of DRAGDSLV, the antigen binding call is reported as “binds”.
In the case of DRRGDSLV, the antigen binding call is reported as “no binding”.
For ARAGDYLV, the antigen binding call was “no binding”.
DRAGDDWV was tested, and the antigen binding call was “no binding”.
For SRAGDYLV, the antigen binding call was “no binding”.
For FRAGDYLV, the antigen binding call was “binds”.
For SAREGDWV, the antigen binding call was “no binding”.
In the case of SAARDAVA, the antigen binding call is reported as “no binding”.
With FAGGGDVY the antigen binding call was “no binding”.
In the case of VRTEDDVF, the antigen binding call is reported as “no binding”.
For FRGRGSSD, the antigen binding call was “binds”.
FRGRGAWD was tested, and the antigen binding call was “binds”.
In the case of FRGRGASV, the antigen binding call is reported as “binds”.
FRGRGFSV was tested, and the antigen binding call was “no binding”.
FKGTDSSD was tested, and the antigen binding call was “no binding”.
FRGGASSD was tested, and the antigen binding call was “binds”.
FKGKSSSD was tested, and the antigen binding call was “no binding”.
For DAKEGDVV, the antigen binding call was “no binding”.
With VEGGGAGV the antigen binding call was “no binding”.
For DAGGADGV, the antigen binding call was “no binding”.
In the case of FAGRGYSD, the antigen binding call is reported as “no binding”.
For FRGRGASD, the antigen binding call was “binds”.
FRKGDASD was tested, and the antigen binding call was “no binding”.
DGGKNAVA was tested, and the antigen binding call was “no binding”.
For VAGTGASD, the antigen binding call was “no binding”.
In the case of FRGRSSLA, the antigen binding call is reported as “binds”.
With FRTRSSLA the antigen binding call was “binds”.
For VEGEDAGA, the antigen binding call was “no binding”.
With YTRGGSGA the antigen binding call was “no binding”.
YRRGSSGA was tested, and the antigen binding call was “binds”.
For YRRGGSGA, the antigen binding call was “binds”.
In the case of FRRGSSGA, the antigen binding call is reported as “binds”.
For DAKEGSSA, the antigen binding call was “no binding”.
DGGKNDVV was tested, and the antigen binding call was “no binding”.
For VEGTSAGD, the antigen binding call was “no binding”.
For YTTRGAGA, the antigen binding call was “no binding”.
In the case of YRTRGAGA, the antigen binding call is reported as “binds”.
VRTRGDGA was tested, and the antigen binding call was “no binding”.
FRGRDYAA was tested, and the antigen binding call was “no binding”.
In the case of FTTRGAVA, the antigen binding call is reported as “no binding”.
With FRTRGAAA the antigen binding call was “binds”.
With YRTRSAAA the antigen binding call was “binds”.
With FRTRDAAA the antigen binding call was “binds”.
With FRTRGVGA the antigen binding call was “no binding”.
In the case of SEARSDAS, the antigen binding call is reported as “no binding”.
In the case of DKEGGDVD, the antigen binding call is reported as “no binding”.
With DATGGDGS the antigen binding call was “no binding”.
For SKGRSDAV, the antigen binding call was “no binding”.
In the case of SETGNVWF, the antigen binding call is reported as “no binding”.
In the case of YATRGAAA, the antigen binding call is reported as “no binding”.
In the case of VRTRGYLA, the antigen binding call is reported as “no binding”.
For YRTRGAAA, the antigen binding call was “binds”.
For YRTRGAWA, the antigen binding call was “binds”.
For YRTRGALA, the antigen binding call was “binds”.
For VTGTGAVY, the antigen binding call was “no binding”.
YKRRNSGD was tested, and the antigen binding call was “no binding”.
DGRGNSGD was tested, and the antigen binding call was “no binding”.
With YKRGGSGD the antigen binding call was “binds”.
For YGRGNSGD, the antigen binding call was “binds”.
With YKRGSSGD the antigen binding call was “binds”.
In the case of VGRGNSGD, the antigen binding call is reported as “no binding”.
For YEGTGSGD, the antigen binding call was “no binding”.
STGGGDGV was tested, and the antigen binding call was “no binding”.
For STAGSASD, the antigen binding call was “no binding”.
YRRGGSLS was tested, and the antigen binding call was “binds”.
With YRRGSALS the antigen binding call was “binds”.
With YRRGSSLS the antigen binding call was “binds”.
With YEGTGSLS the antigen binding call was “no binding”.
In the case of DARGGSLS, the antigen binding call is reported as “no binding”.
For VKGASDGA, the antigen binding call was “no binding”.
VTRGDSGA was tested, and the antigen binding call was “no binding”.
In the case of YKRGSSGA, the antigen binding call is reported as “binds”.
VTRGASGA was tested, and the antigen binding call was “no binding”.
For VKRGSSGA, the antigen binding call was “binds”.
YKRGSDGA was tested, and the antigen binding call was “binds”.
For YKEKGDGA, the antigen binding call was “no binding”.
YKRGSFGA was tested, and the antigen binding call was “no binding”.
